High-throughput results: PubChem BioAssay, several laboratories
Sampled rows, rich in hits. Any-hit rate of the full collection: about 2.9%.
CRFBP-R2 block: CRF-BP/CRF-R2 complex antagonism | HEK293 CRF-R2/CRF-BP, CRF-induced calcium fluorescence | inhibition, % at 11.8 µM | 350,000 compounds, 0.59% hits;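 active = inhibition of the ligand-induced calcium signal above about 50% at the single tested concentration, limit read from the data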
MEKK2 mut-MEK5: signal of MEK5 binding to mutant human MEKK2 PB1 domain; bead flow cytometry, Alexa488-MEK5 binding to MEKK2 mutant; percent response, % at 10 µM; 290,000 compounds, 0.35% hits; in the data active = percent response above about 24%, passing the limit was not always enough
MEKK3 PB1 HTS: raises or lowers MEK5 binding to the human MEKK3 PB1 domain | bead-based flow cytometry, Alexa488-MEK5 binding to MEKK3; actives lie on both sides; 0 = blocked by unlabeled MEK5, 100 = vehicle | binding response (% of control), % at 10 µM | 290,000 compounds, 1.4% hits | Q99759;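 active = binding response more than 3 SD above or below the average of its plate-row segment, actives on both sides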;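 also: Alexa488 bead fluorescence after subtracting the streptavidin-only scavenger bead signal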
Target sequence (Q99759 whole entry, looked up, the tested form may be a part): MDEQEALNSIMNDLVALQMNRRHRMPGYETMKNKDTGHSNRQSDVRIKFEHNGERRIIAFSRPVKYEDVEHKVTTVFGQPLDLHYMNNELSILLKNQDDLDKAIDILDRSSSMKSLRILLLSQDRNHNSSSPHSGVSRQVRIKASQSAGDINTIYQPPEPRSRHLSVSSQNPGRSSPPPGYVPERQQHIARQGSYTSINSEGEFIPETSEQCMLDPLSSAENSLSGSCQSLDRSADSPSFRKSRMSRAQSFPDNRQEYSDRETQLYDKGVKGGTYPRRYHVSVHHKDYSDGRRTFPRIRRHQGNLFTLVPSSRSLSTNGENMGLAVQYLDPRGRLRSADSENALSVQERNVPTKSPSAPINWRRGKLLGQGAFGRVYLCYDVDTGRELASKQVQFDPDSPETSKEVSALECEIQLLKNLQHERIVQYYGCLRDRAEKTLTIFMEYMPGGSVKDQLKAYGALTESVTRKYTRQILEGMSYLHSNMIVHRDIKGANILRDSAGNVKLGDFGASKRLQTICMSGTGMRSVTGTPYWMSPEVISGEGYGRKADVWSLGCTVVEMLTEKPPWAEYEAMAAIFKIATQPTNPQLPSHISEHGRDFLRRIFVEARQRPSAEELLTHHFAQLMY
CRFR2-BP ag: CRF-BP/CRF-R2 complex agonism; HEK293 CRF-R2/CRF-BP, calcium dye fluorescence (FLIPR); percent of saturating CRF peptide response; activation, % at 13.2 µM; 350,000 compounds, 0.46% hits; AID 588473;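 active = activation of at least 50%, plus an integration ratio under a set limit after plate pattern correction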
ABCB6 inh 2: inhibitors of human ABC transporter ABCB6 | Q9NP58 | K562-ABCB6 porphyrin accumulation, flow cytometry, 1 h; stronger effect = lower value | fluorescence ratio to DMSO, % at 10 µM | 360,000 compounds, 0.19% hits | AID 602162;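 active = fluorescence ratio to DMSO below 75%, the collection mean minus 3 SD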;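 also: signal is porphyrin accumulated inside mitochondria; lower ratio means ABCB6 inhibition with less porphyrin fluorescence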
MEKK2wt PB1 HTS: raises or lowers MEK5 binding to wildtype human MEKK2 PB1 domain | binding response (% of control), % at 10 µM | Q9Y2U5 | bead flow cytometry, Alexa488-MEK5 binding to MEKK2 WT; actives lie on both sides | 290,000 compounds, 1.1% hits; in the data active = binding response below about 67% or above about 130%
Each line names hits and unclear results; the compound was inactive in the other large screens; [ ] = another dose, or the depositor's remark.

Cc1cccc(C)c1C(O)c1ncc(-c2ccccc2C(F)(F)F)[nH]1 (stereo not drawn)	none (no result: CRFBP-R2 block, MEKK2 mut-MEK5, MEKK3 PB1 HTS, CRFR2-BP ag, MEKK2wt PB1 HTS)
Cc1ccc(CN(C(=O)c2ccccc2[N+](=O)[O-])C2CCS(=O)(=O)C2)o1 (stereo not drawn)	CRFBP-R2 block 58
Nc1nonc1C(=O)N/N=C/c1cc(Br)ccc1O	CRFR2-BP ag 56 (no result: ABCB6 inh 2)
CCc1ccc(NC(=O)Cn2nc(C(=O)O)c3ccccc3c2=O)cc1	CRFBP-R2 block 58
O=C1C=C(c2cccc(CO)c2)C[C@@H](c2ccc3c(c2)OCO3)C1	none (no result: MEKK2 mut-MEK5, MEKK3 PB1 HTS, MEKK2wt PB1 HTS)
Fc1ccc(OCCCCCn2ccnc2)cc1	CRFBP-R2 block 54.7
CC(=O)N1CCOc2cc(S(=O)(=O)N3CCN(c4ccccc4)CC3)c(Cl)cc21	CRFBP-R2 block 54
COc1ccc(-c2cnc(N)n2C)cc1	MEKK2wt PB1 HTS -8.0
COc1cc(N)c(Cl)cc1C(=O)OCC(=O)NC(=O)NCc1ccco1	none (no result: MEKK2 mut-MEK5, MEKK3 PB1 HTS, MEKK2wt PB1 HTS)
CCCN1C(=O)S/C(=C/c2ccc(N3CCOCC3)o2)C1=O	CRFR2-BP ag 61
C#Cc1ccc(CN2CCCC(C(=O)Nc3ccccc3Oc3cccnc3)C2)cc1 (stereo not drawn)	none
COCc1ccc(CN2CCC(C(=O)Nc3cccc(-c4cscn4)c3)CC2)o1	CRFBP-R2 block 90
N#Cc1c(-c2ccccc2)nc(SCc2cccc(Cl)c2)[nH]c1=O	CRFBP-R2 block 55.7
CCOc1ccc(-c2nc(N)ncc2Oc2cccc(OC)c2)c(O)c1	CRFBP-R2 block 54
COc1ccc(CCn2c(=O)c3cccnc3n(Cc3cccc([N+](=O)[O-])c3)c2=O)cc1OC	CRFBP-R2 block 52
O=C(Nc1ccc(Br)cc1)NC1CCCCCCC1	none
O=C(NCc1n[nH]c(=S)n1-c1ccccc1Cl)c1ccc(S(=O)(=O)N2CCCCC2)cc1	none
COc1ccc(C(=O)NCCCNC(=O)c2cnccn2)cc1Br	none
Cc1cc(/C=C2\NC(=S)N(C)C2=O)ccc1N1CCCC1	CRFR2-BP ag 283
CCC(CC)C(=O)N(C)c1c(C)nc2c(OCc3ccccc3C(=O)OC)cccn12	none (no result: CRFBP-R2 block, MEKK2 mut-MEK5, MEKK3 PB1 HTS, CRFR2-BP ag, MEKK2wt PB1 HTS)
Cc1cc(/C=C2/C(=O)N(C)C(=S)N2C)ccc1N1CCCC1	CRFR2-BP ag 81
CCCCCCc1cc2cc(C(=O)Nc3cccc(OC)c3)c(=O)oc2cc1O	CRFR2-BP ag 57
O=[N+]([O-])c1ccc(-c2cn3nc(-c4ccccc4)c(-c4ccccc4)nc3n2)cc1	CRFR2-BP ag 66
CCS(=O)(=O)Nc1cccc(C2=NN(S(C)(=O)=O)C(c3cccs3)C2)c1 (stereo not drawn)	MEKK3 PB1 HTS 12[inhibitor] (no result: MEKK2 mut-MEK5, MEKK2wt PB1 HTS)
COc1cc(Cl)c(C)cc1NC(=O)COC(=O)C1=COCCO1	none (no result: MEKK2 mut-MEK5, MEKK3 PB1 HTS, MEKK2wt PB1 HTS)
COCCN(C(=O)c1snc(C(N)=O)c1N)C(C(=O)NC1CCCCC1)c1ccc(N(C)C)cc1 (stereo not drawn)	none
Cc1nnc(NC(=O)CSc2nnc(Cc3ccccc3)n2-c2ccccc2)s1	CRFBP-R2 block 81
CCN1C(=O)[C@H]2[C@@H](c3ccc(C)cc3)N3C(=O)N(c4ccccc4)C(=O)[C@@]3(CC)[C@H]2C1=O	none
O=C(COC(=O)CCC(=O)c1ccc(F)cc1)NCCc1ccccc1	none (no result: MEKK2 mut-MEK5, MEKK3 PB1 HTS, MEKK2wt PB1 HTS)
O=C(CN1c2cccc3cccc(c23)S1(=O)=O)NCc1ccc(Cl)cc1	none (no result: MEKK2 mut-MEK5, MEKK3 PB1 HTS, MEKK2wt PB1 HTS)
Cc1ccc(C(=O)/C=C/c2c[nH]c3ccccc23)cc1	none
COc1ccc(Cl)cc1NC(=O)C(C)NC(c1ccccc1)c1ccccc1 (stereo not drawn)	CRFBP-R2 block 53
CC(C)(C)c1cc(C(=O)NNC(=O)Nc2cccc(Cl)c2)n(Cc2ccccc2)n1	CRFBP-R2 block 51
C#CCSc1nc(C)cc(C(=O)OCC)c1C#N	CRFBP-R2 block 82
O=C(O)CC(Cc1ccc(Br)cc1)C(=O)Nc1ccccc1 (stereo not drawn)	none
CCCOc1ccc(NC(=O)CCC(=O)NC(C)c2ccccc2)cc1 (stereo not drawn)	none
OCCN(CCO)c1nc(N2CCCCC2)c2nc(N(CCO)CCO)nc(N3CCCCC3)c2n1	CRFR2-BP ag 179
Cc1nn(-c2ccccc2)c(C)c1/C=N/n1c(-c2ccccc2Br)n[nH]c1=S	CRFBP-R2 block 71
COc1ccc(C(=O)/C(C#N)=N/Nc2ccc([N+](=O)[O-])cc2)cc1	CRFBP-R2 block 71
CCCOc1ccc(C(=O)Nc2ccc(N3CCOCC3)cc2N2CCOCC2)cc1OCC	none (no result: MEKK2 mut-MEK5, MEKK3 PB1 HTS, MEKK2wt PB1 HTS)
Cc1cccc(-n2c(SCC(=O)N3CC(=O)Nc4ccccc43)nc3ccccc3c2=O)c1C	CRFBP-R2 block 55
CCOC(=O)N1CCC(N2Cc3cccc(C(=O)NCc4ccc(C)cc4)c3C2=O)CC1	none
Cc1c(CN2CCC(C(=O)Nc3cccc(-c4cccc(Cl)c4)c3)CC2)cnn1C	MEKK2wt PB1 HTS 136
COc1ccc(/C=C2/Sc3ccc(C(=O)NCCN4CCCCCC4)cc3NC2=O)cc1	MEKK2 mut-MEK5 71, MEKK2wt PB1 HTS 281
Cn1c(CNC(=O)C2CCC(=O)N(CCc3cccc(F)c3)C2)nc2ccccc21 (stereo not drawn)	none
CCCCCc1cc(=O)oc2c(C(CCN3CCN(c4ccccc4)CC3)c3ccc4c(c3)OCO4)c(OC)cc(OC)c12 (stereo not drawn)	none
Cc1nn(-c2ccc(F)cc2)c2sc(C(=O)N3CCCCCC3)cc12	none
Cc1ccc(-c2nnc(SCC(=O)N3CCN(c4ccccc4)CC3)o2)cc1	CRFBP-R2 block 88
S=c1cn[nH]c2ccccc12	none (no result: MEKK2 mut-MEK5, MEKK3 PB1 HTS, MEKK2wt PB1 HTS)
COc1cccc(CN2CCN(Cc3cc4ccccc4[nH]3)CC2CCO)c1 (stereo not drawn)	CRFR2-BP ag 57
CCOc1ccc(CN2CCN(Cc3cc4ccccc4[nH]3)CC2CCO)cc1 (stereo not drawn)	none
Cc1ccc2c(c1)c1c3n2CCN(C(=O)CN2CCN(C)CC2)C3CCC1 (stereo not drawn)	none
CC(=O)Nc1ccc(-c2ccnc3c2CC(C)(C(=O)NCCc2ccccc2)O3)cc1 (stereo not drawn)	none (no result: CRFBP-R2 block, MEKK2 mut-MEK5, MEKK3 PB1 HTS, CRFR2-BP ag, MEKK2wt PB1 HTS)
CCOc1ccccc1N1CCN(C(=O)c2cccs2)CC1	none
CCOC(=O)c1c(NC(=O)COc2ccccc2OCC)sc2c1CC(C)(C)NC2(C)C	none (no result: MEKK2 mut-MEK5, MEKK3 PB1 HTS, MEKK2wt PB1 HTS)
CCOC(=O)c1c(-c2ccccc2)csc1/N=C/C1C(=O)CCCC1=O	MEKK2 mut-MEK5 70
CCOC(=O)NC(NCCc1ccccc1)(C(F)(F)F)C(F)(F)F	none
Cc1ccc(-c2cc(C(=O)Nc3ccc(S(=O)(=O)N4CC(C)OC(C)C4)cc3)[nH]n2)c(O)c1 (stereo not drawn)	none
CCN(C(=O)Cn1c(Cl)nc2c1c(=O)n(C)c(=O)n2C)C1CCCCC1	none (no result: MEKK2 mut-MEK5, MEKK3 PB1 HTS, MEKK2wt PB1 HTS)
